This passage reports glutamate uptake change results from PubChem BioAssay.

The experiment is described as follows: enhancers of glutamate uptake in motor neurons, MN-1 cell line (AID 1612).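 Also: tested at 1 µM final; 0% = mean of DMSO vehicle wells on each plate; positive means more glutamate uptake than control and negative means less.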 Conditions: MN-1 motor neuron cells, stronger effect = higher value.
In the case of `CC1=C(C(=O)O)N2C(=O)[C@@H](NC(=O)[C@H](N)C3=CCC=CC3)[C@H]2SC1`, the glutamate uptake change is -0.28%.

Consider `CN1CCCN=C1COC(=O)C(O)(c1ccccc1)C1CCCCC1` (stereo not drawn), for which the glutamate uptake change is 10.4%. `CNC[C@H](O)c1cccc(O)c1`: the glutamate uptake change worked out at 3.44%. To `COc1ccc(CN(CCN(C)C)c2ncccn2)cc1` belongs -15.6%; to `N=C(N)N`, 5.8%. To `CC(=O)N[C@@H](CS)C(=O)O` belongs -3.8%; to `NCCCC(=O)O`, -3.42%.

`CO[C@@H]1[C@@H](OC(N)=O)[C@@H](O)[C@H](Oc2ccc3c(O)c(NC(=O)c4ccc(O)c(CC=C(C)C)c4)c(=O)oc3c2C)OC1(C)C`: the glutamate uptake change is -19%.

Regarding `CC1(C)S[C@@H]2[C@H](NC(=O)C(C(=O)O)c3ccccc3)C(=O)N2[C@H]1C(=O)O` (stereo partly drawn), the glutamate uptake change was 7.16%.

As for `OC[C@H]1O[C@@H](O[C@@H]2[C@@H](CO)O[C@](O)(CO)[C@H]2O)[C@H](O)[C@@H](O)[C@H]1O`, the glutamate uptake change was determined as 8.9%.

For `NC[C@H](O)c1ccc(O)c(O)c1`, the glutamate uptake change is 21.3%. To `NC(=O)NC(=O)Cc1ccccc1` belongs -11.7%.

In the case of `S=P(N1CC1)(N1CC1)N1CC1`, the glutamate uptake change is 2.63%. To `CN(C)/N=N/c1nc[nH]c1C(N)=O` belongs -11.4%. To `NC(=O)NO` belongs 1.4%. With `O=C(O)P(=O)(O)O`, the glutamate uptake change was -1.79%. To `Nc1c2c(nc3ccccc13)CCCC2O` (stereo not drawn) belongs 6.03%; to `O=c1cc[nH]c(=S)[nH]1`, 7.71%.

On to `Cc1c(C(N)=O)cc([N+](=O)[O-])cc1[N+](=O)[O-]`, for which the glutamate uptake change was -10.4%. Take `COc1ccc(C2C(=O)c3ccccc3C2=O)cc1`: the glutamate uptake change was -8.78%.

As to `O=C(O)c1ccccc1O`, the glutamate uptake change was 15.9%.

For the compound `NC(=O)c1ccc([N+](=O)[O-])cc1Cl`, the glutamate uptake change was determined as 19.4%. For `CC(=O)Oc1cccc(O)c1`, the glutamate uptake change was -3.14%. To `Cn1c(=O)c2c(ncn2C)n(C)c1=O` belongs -3.95%; to `O=C(O)c1ccc(S(=O)(=O)N(Cl)Cl)cc1`, -1.46%; to `C=CCc1ccc(O)c(OC)c1`, -8.45%. To `CCCCC1C(=O)N(c2ccccc2)N(c2ccccc2)C1=O` belongs -15.3%; to `NC(Cc1ccc(Cl)cc1)C(=O)O` (stereo not drawn), -15.1%. For the compound `CCOC(N)=O`, the glutamate uptake change was -13.5%. To `CCN(CC)C(=O)c1cccc(C)c1` belongs 1.78%. To `CCCCCC(C)N` (stereo not drawn) belongs 3.71%.

On to `CC(=O)Oc1ccccc1C(=O)O`, for which the glutamate uptake change turned out to be 9.8%. To `CC(=O)NCCCCCC(=O)O` belongs -9.11%; to `O=C1c2cccc(O)c2C(=O)c2c(O)cccc21`, -10.8%; to `O=C1c2c(O)cccc2Cc2cccc(O)c21`, 5.46%. To `NS(=O)(=O)c1cc2c(cc1Cl)NC(C1CC3C=CC1C3)NS2(=O)=O` (stereo not drawn) belongs 1.35%.

Take `NC(=O)c1ncn([C@@H]2O[C@H](CO)[C@@H](O)[C@H]2O)n1`: the glutamate uptake change stood at 14.1%. To `O=C(O)CCCCCCCC(=O)O` belongs 4.35%.
